Screening results from PubChem BioAssay.
EBV LMP1 NFkB: inhibitors of Epstein-Barr LMP1-induced NF-kappaB reporter; LMP1-induced NF-kappaB luciferase reporter cells, luminescence; inhibition, % at 12.5 µM; hit rate 0.69% among 350,000; in the data active = inhibition above about 41%
HSP90 refold inh: inhibitors of HSP90 luciferase refolding in rabbit reticulocyte lysate | luciferase refolding luminescence, 3 h | inhibition, % at 5.6 µM | hit rate 0.91% among 290,000 | AID 1789;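 active = inhibition above the screen-wide mean plus 3 SD, computed separately per campaign, cut at about 16% in these data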;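 also: inhibitors lower the luminescence because luciferase stays unfolded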
HSF1 inhib: HSF1 inhibition. NIH3T3-HGL HSE-luciferase, MG132-induced, luminescence 8 h; active compounds read low. hit rate 0.77% among 300,000. activity change, negative = inhibition, % at 7.5 µM (by protocol);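 active = more than half of replicate wells show activity change below -50%, luminescence cut by over half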;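 also: luciferase reports HSF-1 transcriptional activity via heat shock element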
TWEAK-Fn14 inh: blocks TWEAK-Fn14 interaction in a reporter cell assay | TWEAK-stimulated Fn14 reporter cells, luciferase luminescence, 8 h | inhibition, % at 10 µM | hit rate 2% among 360,000; in the data active = inhibition above about 50%
TROY signal inh: TROY signaling inhibition. Q293 LMP1-TROYcd NF-kB luciferase reporter, 4 h. inhibition, % at 10 µM. hit rate 0.98% among 360,000;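 active = compounds whose plate-normalised and pattern-corrected inhibition of the luciferase reporter signal at the single screening dose is 50% or more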
HSF-1 act: increases HSF-1 driven luciferase reporter signal | NIH3T3-HGL HSF-1 luciferase reporter, MG132, 8 h; 100% = twice DMSO control signal | activation, % at 9 µM | hit rate 1.7% among 300,000 | AID 504408;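 active = mean replicate activation of at least 50% with a set share of replicates each reaching 50%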
Of the large screens only hits and unclear results are named; the others gave an inactive call. An excerpt weighted towards active compounds, which were near 4.7% of everything screened.

COc1ccc(Cc2c(-c3ccc(OC)c(OC)c3)nc3cc(C)c(Br)c(C)n23)c(C)c1	none (no result: EBV LMP1 NFkB, HSP90 refold inh, HSF1 inhib, HSF-1 act)
CN(C)C(=O)CSc1cccc2cccnc12	TWEAK-Fn14 inh 96
O=C(COC(=O)c1ccc([N+](=O)[O-])o1)Nc1cccc(S(=O)(=O)N2CCCCC2)c1	none
CCOC(=O)N1CCN(C(=O)C2CC(=O)N(Cc3ccc(OC)cc3)C2)CC1 (stereo not given)	TWEAK-Fn14 inh 72 (no result: TROY signal inh)
Cc1ccc(Nc2c(N)c(=O)oc3ccccc23)cc1	HSF-1 act 161.2
Cc1noc(C)c1NC(=O)N(C)C[C@H]1OCc2cnnn2CCCC(=O)N([C@@H](C)CO)C[C@H]1C	none (no result: HSP90 refold inh, HSF1 inhib, HSF-1 act)
COCCNC(=O)C1CCCN(C(=O)c2cncc(Br)c2)CC1 (stereo not given)	none (no result: EBV LMP1 NFkB, HSP90 refold inh, HSF1 inhib, HSF-1 act)
COc1c(F)cccc1C1=CC(=O)C[C@H](c2ccc(F)cc2)C1	none (no result: HSP90 refold inh, HSF1 inhib, HSF-1 act)
O=C(c1noc2c1CCCC2)N1CCCCC1	EBV LMP1 NFkB 68
CC(=O)OC[C@@H]1CN(Cc2ccccc2)C[C@H](n2cnc3c(Nc4ccccc4)ncnc32)O1	none (no result: EBV LMP1 NFkB, HSP90 refold inh, HSF1 inhib, HSF-1 act)
Cc1cccc(Nc2nc(-c3c(C)nc4ccccn34)cs2)c1	TWEAK-Fn14 inh 66
O=C1CN(S(=O)(=O)c2cc(Br)ccc2Br)CCN1	none (no result: HSP90 refold inh, HSF1 inhib, HSF-1 act)
COc1ccc(-c2[nH]ncc2C2N=C(N)Nc3nc4ccccc4n32)cc1 (stereo not given)	none
CC(Nc1nc(-c2ccc(Cl)cc2)cs1)c1nc2cc(Cl)c(N3CCCCC3)cc2n1CCOCCO (stereo not given)	TWEAK-Fn14 inh 54 (no result: HSP90 refold inh)
Nc1nc(=O)n(C2CCC(CO)O2)cc1F (stereo not given)	none (no result: EBV LMP1 NFkB, HSP90 refold inh, HSF1 inhib, HSF-1 act)
Cc1ccc(Nc2nc3c(c(=O)[nH]2)CCCC3)cc1	none (no result: HSF1 inhib, HSF-1 act)
CC(NC(=O)COc1ncnc2cc([N+](=O)[O-])ccc12)c1ccccc1 (stereo not given)	none
CCCC(C)c1nnc(NC(=O)CCS(=O)(=O)c2ccccc2)s1 (stereo not given)	TWEAK-Fn14 inh 57.2
O=C(Oc1ccc2c(c1)OCO2)c1ccc(F)cc1Cl	HSF-1 act 63
CCCOc1cccc(C(=O)Nc2cccc(NC(=O)c3ccco3)c2)c1	none
COCc1cccc(-c2csc(C(C)(O)c3ccccc3)n2)c1 (stereo not given)	none (no result: EBV LMP1 NFkB, HSP90 refold inh, HSF1 inhib, HSF-1 act)
O=C(CO/N=C/c1ccccc1)N1c2ccccc2Oc2ccccc21	HSP90 refold inh 16
CC(=C/c1ccccc1)/C=N/NC(=O)c1ccc2nc[nH]c2c1	none
O=C(Cn1cc(COc2ccc(Cl)c(Cl)c2)nn1)NS(=O)(=O)c1ccccc1OC(F)(F)F	none (no result: EBV LMP1 NFkB, HSP90 refold inh, HSF1 inhib, HSF-1 act)
COc1ccccc1/C=N/NC(=O)CSc1ccc2ccccc2n1	TWEAK-Fn14 inh 52
O=c1c2cc3c(cc2[nH]c(=S)n1CCN1CCOCC1)OCO3	TROY signal inh 78
Cc1ccc(C2=NS(=O)(=O)N(C)C(C(=O)NCc3cccs3)=C2)cc1	none
COc1ccc(-c2cc(-c3ccccc3)c(C#N)c(S(C)(=O)=O)n2)cc1	HSF-1 act 70.6
Cc1ccc2c(C)nc(Nc3nc(CSc4nnc(C)s4)cc(=O)[nH]3)nc2c1	none
CC1=C(C(=O)Nc2ccccc2)C(c2ccco2)C(C#N)=C(SCC(=O)OC(C)C)N1 (stereo not given)	TWEAK-Fn14 inh 59
COc1ccc(-c2cccc(NC(=O)c3ccco3)c2)nn1	none (no result: HSP90 refold inh)
Cc1cccc(CN2CCC(C(=O)Nc3cccc(-c4cscn4)c3)CC2)n1	HSF-1 act 82
Cc1cccc2cc(CN(Cc3ccccc3)C(=S)NCCCN(C)C)c(=O)[nH]c12	HSF1 inhib -74
COc1cccc2[nH]c3c(N4CCCCC4)ncnc3c12	none
CCCNC(=O)c1oc2ccc3c(c2c1C)C(=O)CC(C)(C)O3	HSF-1 act 59
CCN(c1ccccc1)S(=O)(=O)c1ccc(Cl)c(NC(=O)CSc2nnc(C)s2)c1	HSF1 inhib -66
CCCCN(Cc1cc2cc(OC)ccc2[nH]c1=O)S(=O)(=O)c1ccc(C)cc1	TWEAK-Fn14 inh 52
CCc1ccc(NC2=NCC(c3ccccc3)S2)cc1 (stereo not given)	HSF-1 act 56
CC(=O)c1ccc(N2CCN(C(=O)CNC(=O)c3ccc(Br)o3)CC2)cc1	none (no result: HSP90 refold inh, HSF1 inhib, HSF-1 act)
COc1ccc(Cl)cc1NC(=O)c1cccc([N+](=O)[O-])c1O	TROY signal inh 56 (no result: HSP90 refold inh, HSF1 inhib, HSF-1 act)
Cc1cccnc1C(NC(=O)C1CCN(Cc2ccc(Oc3ccccc3)cc2)CC1)c1ccc(F)cc1 (stereo not given)	none (no result: EBV LMP1 NFkB, HSP90 refold inh, HSF1 inhib, HSF-1 act)
O=C(NC(=S)Nc1ccccc1OC(F)F)c1ccc2c(c1)OCO2	none (no result: HSP90 refold inh, HSF1 inhib, HSF-1 act)
O=c1[nH]c(=O)n(-c2ccc(F)cc2)c2c1C(C(F)(F)F)(C(F)(F)F)N=C(c1ccc(F)cc1)N2	TWEAK-Fn14 inh 65
Cc1ccsc1/C=C/C1=NCCCN1C	HSF1 inhib -61
CCN(CC)C(=O)C1c2ccccc2Oc2ccccc21	TWEAK-Fn14 inh 61
CC(C)CN=C(NS(=O)(=O)c1ccccc1)C(Cl)(Cl)Cl	HSF1 inhib -74, TWEAK-Fn14 inh 99, TROY signal inh 51
CC(=O)c1ccc2ccccc2c1OC(=O)c1ccncc1	none (no result: HSP90 refold inh, HSF1 inhib, HSF-1 act)
COc1ccc(-c2cn3ccccc3n2)cc1[N+](=O)[O-]	HSF-1 act 54.8
C[C@H](CO)N1C[C@H](C)[C@H](CN(C)Cc2cncnc2)Oc2ncc(C#CC3(O)CCCC3)cc2C1=O	none (no result: HSP90 refold inh, HSF1 inhib, HSF-1 act)
COc1ccc(C2=CC(=O)C[C@H](c3ccc(F)cc3)C2)cc1OC	none (no result: HSP90 refold inh, HSF1 inhib, HSF-1 act)
Cc1c(C(=O)NCc2ccc3c(c2)OCO3)oc2ccc(S(=O)(=O)N3CCC(C)CC3)cc12	TWEAK-Fn14 inh 59
COc1ccccc1OCC(=O)NNC(=O)C1CCN(c2ncnc3sc(C)c(C)c23)CC1	none (no result: HSP90 refold inh, HSF1 inhib, HSF-1 act)
CN(C)C(=S)Nc1nc2ccccc2s1	HSF-1 act 83
COCCn1c(SCc2ccc(Cl)cc2)nc2c1c(=O)[nH]c(=O)n2C	HSF-1 act 58 (no result: HSP90 refold inh)
Cc1[nH]c2ccccc2c1C(=O)CN1CCCCC1C (stereo not given)	TWEAK-Fn14 inh 79.4 (no result: TROY signal inh)
Cc1c(/C=C/C(=O)c2ccccc2)cnn1C	none
Cc1cccc(/C=N/NC(=O)c2ccccc2OCc2cccc(Br)c2)n1	TWEAK-Fn14 inh 76.5
COc1cccc(CN2CCC2(C)C(=O)Nc2cnc3ccccc3c2)c1F (stereo not given)	none (no result: EBV LMP1 NFkB, HSP90 refold inh, HSF1 inhib, HSF-1 act)
COc1ccc(-c2oc(=O)c3cc(OC)c(OC)cc3c2/C=C/c2ccc(OC(C)=O)cc2)cc1	none (no result: HSP90 refold inh, HSF1 inhib, HSF-1 act)
COc1cc2cccc(OC)c(=O)c2c(O)c1OC	none
COc1cc(CNc2ncnc3c2ncn3[C@H]2CN(CCN3CCOCC3)C[C@@H](CO)O2)cc(OC)c1OC	none (no result: EBV LMP1 NFkB, HSP90 refold inh, HSF1 inhib, HSF-1 act)
